SKKanGAS inh – S. pyogenes SKKanGAS growth inhibitors in kanamycin, primary screen, streptokinase expression inhibitor project, SKKanGAS strain, BacTiter-Glo luminescence; 6 h; inhibition, % at 7.5 µM; hit rate 1.3% among 300,000; AID 1662, 2009;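 active means mean replicate score, as percent of positive control median, at least 50; inconclusive means mean below 50 but one replicate at or above 50; inactive means mean and every replicate below 50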;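 further: strain carries kanamycin resistance gene driven by streptokinase promoter and grows in 40 µg/ml kanamycin; loss of luminescence reflects streptokinase promoter inhibition or plain growth inhibition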
NLRP3 yeast inh – NALP3 inflammasome inhibitors in reconstituted yeast, primary screen, luminescence, uHTS; Yeast reconstituted NLRP3/ASC/caspase-1, beta-gal luminescence, 24 h; inhibition, % at 10 µM; hit rate 0.39% among 330,000;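 active means inhibition of 50% or more; inactive means inhibition below 50%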
PfHsp90 yeast 2 – growth inhibition of PfHsp90-expressing yeast, primary screen, antimalarial PfHsp90 inhibitor project, S. cerevisiae, BacTiter-Glo luminescence, single point, set 2. BacTiter-Glo ATP, 48 h; yeast lacking PDR1 and PDR3 efflux regulators. inhibition, % at 9.4 µM. hit rate 0.32% among 310,000. AID 504621, 2011;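 active means every replicate shows inhibition above about 80%, whatever the replicate mean, limit read from the data; inconclusive means mean inhibition reaches the set limit but some replicate falls short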
tim10-1 inh – growth inhibitors of tim10-1 mutant yeast, primary screen, luminescence, uHTS | S. cerevisiae tim10-1 ts strain growth, BacTiter-Glo, 24 h | inhibition, % at 20 µM | hit rate 2.2% among 330,000;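 active means inhibition of at least 40%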;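 further: mutant grown at 25 °C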
TIM10 inh – growth inhibitors of isogenic TIM10 control yeast, primary screen, counter-screen for tim10-1 yeast inhibitor project, luminescence, uHTS; S. cerevisiae TIM10 strain growth, BacTiter-Glo luminescence, 24 h; inhibition, % at 10 µM; hit rate 1.4% among 330,000; AID 463195, 2010;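 active means inhibition of 40% or more at the single tested concentration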;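 further: wild-type TIM10 isogenic control strain grown at permissive 25 °C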
tim23-1 inh – growth inhibitors of tim23-1 mutant yeast, primary screen, luminescence, uHTS; S. cerevisiae tim23-1 growth, BacTiter-Glo luminescence, 24 h; inhibition, % at 20 µM; hit rate 1.3% among 330,000; AID 463212, 2010;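 active means growth inhibition of the mutant yeast at or above 50%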;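 further: temperature-sensitive mutant grown at 25 °C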
A number is an active result; . = inactive; ? = inconclusive; / = no result given. Hits are enriched below; roughly 4.6% of the tested compounds scored in any of these assays.

SMILES | SKKanGAS inh | NLRP3 yeast inh | PfHsp90 yeast 2 | tim10-1 inh | TIM10 inh | tim23-1 inh
CCCOc1ccc(C2C(C(=O)c3cc4ccccc4o3)=C(O)C(=O)N2c2cc(C)on2)cc1OC (centres undefined) | 98 | . | . | . | . | .
COc1ccccc1C(=O)NNC(=S)NC(=O)c1cccs1 | 103.6 | . | 91.7 | . | . | .
COc1cc(Br)cc(/C=N/NC(=O)Cc2ccccc2)c1O | 109.2 | . | . | . | . | .
CC(C)(C)n1cnc2cc(NCc3cccs3)ccc21 | . | . | . | . | . | .
O=C(O)c1ccc(/C=C/c2ccc3cccc(O)c3n2)cc1 | . | . | . | . | . | .
COC(=O)c1ccc(COn2nnc3ccccc32)cc1 | . | . | . | . | . | .
COc1ccc(/C=C2\SC(=Nc3ccccc3)NC2=O)cc1 | . | . | / | . | . | .
O=C(CN1CCN(S(=O)(=O)c2ccc3ccccc3c2)CC1)Nc1ccc(N2CCOCC2)cc1 | . | . | . | . | . | .
Cc1ccccc1-n1cnc2cc(NCc3cccs3)ccc21 | 50 | . | . | . | . | .
CCN(CC)S(=O)(=O)c1cc(NC(=O)CSCc2c(C)noc2C)ccc1C | / | . | . | . | . | .
O=C(O)c1ccc(N=Nc2c(O)[nH]c3ccc(Br)cc23)cc1 | 71 | . | . | . | . | .
O=C(c1cc(-c2ccc(Br)cc2)nc2ccccc12)N1CCN(c2ccccc2O)CC1 | 58.7 | . | . | . | . | .
O=C(O)CNC(=O)CC1S/C(=N/N=C2/NC(=O)CS2)NC1=O (centres undefined) | . | . | . | . | . | .
COc1ccc(-c2nc(C)ncc2-c2ccc(Cl)cc2)c(O)c1 | . | . | . | . | . | .
CC(=O)c1ccc(OCC(C)Oc2ccc(C#N)cc2)cc1 (centres undefined) | . | . | . | . | . | .
O=C(O)c1ccc(N=Nc2c(O)[nH]c3cc(Cl)ccc23)cc1 | 70 | . | . | . | . | .
Fc1ccc(N/N=C/c2ccncc2)c(F)c1 | . | . | . | . | . | .
CCCCn1c(N)c(N(CC)C(=O)CSCC(=O)Nc2ccc(OC)cc2)c(=O)[nH]c1=O | . | . | . | . | . | .
COc1ccc(N(CC(O)CN2CCOCC2)S(=O)(=O)c2ccccc2)cc1 (centres undefined) | . | . | . | . | . | .
NC(=O)COc1ccc(C(=O)/C=C2/C(=O)Nc3ccccc32)cc1 | . | . | . | . | . | .
CCSc1n[nH]c2nc3c(c(=O)n12)C1(CCCC1)Cc1ccccc1-3 | 65.0 | . | . | . | . | .
CCCOc1ccc(-c2nc(OC)c3ccccc3n2)cc1 | 56 | . | / | . | . | .
CC(=O)Nc1ccc(S(=O)(=O)NCC2(N3CCOCC3)CCCCC2)cc1 | / | . | / | . | . | .
CCOc1ccc(-n2c(SCc3nc(-c4ccc(C)cc4)no3)nnc2-c2ccncc2)cc1 | . | . | / | . | . | .
Clc1cc2c(nn1)Nc1ccccc1S2 | . | . | . | . | . | .
SMILES | SKKanGAS inh | NLRP3 yeast inh | PfHsp90 yeast 2 | tim10-1 inh | TIM10 inh | tim23-1 inh
COc1ccc(/C=C2\Sc3ccc(C(=O)N4CCOCC4)cc3N(C)C2=O)cc1 | 60 | . | . | . | . | .
COc1ccccc1C(=O)Nc1ccc(S(=O)(=O)N2CCCC2)cc1 | . | . | . | . | . | .
O=C(N/N=C/c1coc2ccccc2c1=O)c1cc(O)cc(O)c1 | / | . | . | . | . | .
O=C(CCC1CCCN(C(=O)c2ccc3cc[nH]c3c2)C1)NCc1ccc(F)c(F)c1 (centres undefined) | . | . | . | . | . | .
Cc1nn2c(COc3ccc(NC(=O)c4ccccc4)cc3)nnc2c2ccccc12 | 94.0 | . | . | . | . | .
CCCCCCCCCCCCCCCC[N+](C)(C)CCl | / | / | 105 | / | / | /
CCOc1ccc(NC(=S)NNC(=S)Nc2cccc(C(F)(F)F)c2)cc1 | 51.3 | . | . | . | . | .
Cc1cc(C)n(-c2nc(Nc3ccccc3C(F)(F)F)nc(-n3nc(C)cc3C)n2)n1 | 135 | . | . | . | . | .
Cc1cc(OCC(=O)N2CCC(O)CC2)c2c(C)cc(=O)oc2c1 | . | . | . | . | . | .
CCN(CC)C(=O)c1[nH]cnc1C(=O)Nc1cccc(Cl)c1 | / | . | . | . | . | .
CC/C(=N/NC(=O)c1ccccc1O)c1c(C)[nH]n(-c2ccccc2)c1=O | 95 | . | . | . | . | .
CC(=O)Nc1ccc2c(c1)nc(CCN1CCN(c3ccccn3)CC1)n2C | . | . | . | . | . | .
COc1ccc(CNC(=O)C(C)OC(=O)CCN2C(=O)C3CC=CCC3C2=O)cc1 (centres undefined) | . | . | / | . | . | .
COc1ccccc1N(C)S(=O)(=O)c1ccc(C(=O)OCC(=O)NCCC2=CCCCC2)cc1 | . | . | . | . | . | .
O=C(Nc1cccc([N+](=O)[O-])c1)c1cc2ccccc2cc1O | 74 | . | . | . | . | .
Cc1ccc(COc2ccsc2-c2n[nH]c(=S)n2C)cc1 | . | . | . | . | . | .
CC(=O)Nc1ccc(NC(=O)COC(=O)/C(=C/c2ccccc2)n2nnnc2C)cc1 | . | . | . | . | . | .
COc1ccccc1OCc1cc(C(=O)NCc2ccc(N3CCCC3=O)cc2)no1 | . | . | . | . | . | .
Cc1ccc(N=Nc2ccc(O)c(P(=O)(c3ccccc3)c3ccccc3)c2)cc1 | 50 | . | . | . | . | .
Cc1ccc(-n2c(SCC(=O)Nc3ccc4c5c(cccc35)CC4)nc(O)cc2=O)cc1 | 51.6 | . | . | . | . | .
CCCCSc1ccc2nc(-c3ccc(C#N)cc3)cn2c1 | 54 | . | . | . | . | .
C/C(=N\Nc1ncc(Cl)cc1Cl)c1ccccn1 | 58 | / | 108 | / | / | /
CCCCCCCCCCOC(=O)Cn1c(COc2ccccc2)[n+](C)c2ccccc21 | 81.1 | . | . | . | . | .
CN(C)CCCNC(=S)NCC(c1ccc(Cl)cc1Cl)c1c[nH]c2ccccc12 (centres undefined) | 56 | . | . | . | . | .
CC[C@@H](C)[C@H](CNC)NC[C@@H](Cc1cccc2ccccc12)NCCc1cccc(C(F)(F)F)c1 | 98.6 | . | . | . | . | .
O=c1cc(O)c2c(=O)n(-c3ccccc3)c3c(c2o1)CCCCCC3 | 55.9 | . | . | . | . | .
C=C1CCC2C(C)(C)[C@H](O)CC[C@@]2(C)[C@@H]1COc1cc(=O)oc2ccccc12 (some centres undefined) | . | . | . | . | . | .
COc1ccc([N+](=O)[O-])cc1NC(=O)CSCc1cc(C)cc(C)c1 | . | . | . | . | . | .

Assay outcomes deposited in PubChem by several laboratories.
